PubChem BioAssay (NCI)
The panel holds about 83,000 compounds, 20% with a hit somewhere; the sample as a whole holds those more often.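 Activity criterion: percent growth below 10, measured after cells in 96-well plates were exposed to a single compound concentration for 48 hours.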 The source made the active and inactive calls.

Legend:
Experiment in all cases: NCI-60 one-dose screen, 48 h (100 = growth as untreated, 0 = no growth, -100 = all killed)
Conditions in all cases: 10 µM unless noted
NCI-H23 lung = system: NCI-H23 lung
NCI-H226 lung = system: NCI-H226 lung
NCI-H322M lung = system: NCI-H322M lung
HOP-62 NSCLC = system: HOP-62 NSCLC
NCI-H460 lung = system: NCI-H460 lung
HOP-92 NSCLC = system: HOP-92 NSCLC
NCI-H522 lung = system: NCI-H522 lung
A549/ATCC NSCLC = system: A549/ATCC NSCLC
786-0 renal = system: 786-0 renal
COLO 205 colon = system: COLO 205 colon
DU-145 prostate = system: DU-145 prostate
K-562 leukemia = system: K-562 leukemia
MALME-3M melanoma = system: MALME-3M melanoma
MDA-MB-231 breast = system: MDA-MB-231 breast
RXF 393 renal = system: RXF 393 renal
SF-268 CNS = system: SF-268 CNS
SF-295 CNS = system: SF-295 CNS
SF-539 CNS = system: SF-539 CNS
UACC-257 melanoma = system: UACC-257 melanoma
M14 melanoma = system: M14 melanoma

Measured: growth

CC[C@H](C)[C@H](NC(=O)C12CC(NC)(C1)C2)C(=O)N(C)[C@H](C[C@@H](OC(C)=O)c1nc(C(=O)N[C@@H](Cc2ccccc2)C[C@H](C)C(=O)OC)cs1)C(C)C
inactive: NCI-H23 lung 15.2% | NCI-H226 lung 24.9% | NCI-H322M lung 51.2% | HOP-62 NSCLC 28.6% | NCI-H460 lung 15% | HOP-92 NSCLC 17.5% | A549/ATCC NSCLC 20% | 786-0 renal 24.7% | MALME-3M melanoma 69% | MDA-MB-231 breast 13.8% | RXF 393 renal 13.4% | SF-268 CNS 30.4% | UACC-257 melanoma 56.6%
active: NCI-H522 lung -23.9% | COLO 205 colon -19.6% | DU-145 prostate -8.21% | K-562 leukemia 6.14% | SF-295 CNS 4.61% | SF-539 CNS -7.76% | M14 melanoma 6.71%

COc1cc(C=C2C(=O)NC(=O)NC2=O)ccc1O
inactive: NCI-H23 lung 98.1% | NCI-H226 lung 96.1% | NCI-H322M lung 117% | HOP-62 NSCLC 100% | NCI-H460 lung 108% | HOP-92 NSCLC 113% | NCI-H522 lung 96.9% | A549/ATCC NSCLC 102% | 786-0 renal 99.7% | COLO 205 colon 109% | DU-145 prostate 124% | K-562 leukemia 109% | MALME-3M melanoma 136% | MDA-MB-231 breast 96.5% | RXF 393 renal 84.4% | SF-268 CNS 106% | SF-295 CNS 101% | SF-539 CNS 101% | UACC-257 melanoma 87.6% | M14 melanoma 101%

Oc1cc(N2CC2)c(O)cc1N1CC1
active: NCI-H23 lung -37.9% | NCI-H226 lung -16.4% | HOP-62 NSCLC -12.8% | NCI-H460 lung -14.6% | HOP-92 NSCLC 5.86% | NCI-H522 lung -74.7% | A549/ATCC NSCLC -1.9% | COLO 205 colon -72.7% | DU-145 prostate 9.43% | MALME-3M melanoma -89.6% | RXF 393 renal -78% | SF-268 CNS 7.87% | SF-539 CNS -12% | UACC-257 melanoma -47.1% | M14 melanoma -50.4%
inactive: NCI-H322M lung 20.4% | 786-0 renal 22.3% | K-562 leukemia 17.1% | MDA-MB-231 breast 96.9% | SF-295 CNS 15.9%

CC1=CC(=O)CCC12CCOC2=O (centres undefined)
inactive: NCI-H23 lung 102% | NCI-H226 lung 101% | NCI-H322M lung 96.4% | HOP-62 NSCLC 99.5% | NCI-H460 lung 102% | HOP-92 NSCLC 102% | NCI-H522 lung 96.1% | A549/ATCC NSCLC 97.8% | 786-0 renal 93.9% | COLO 205 colon 116% | DU-145 prostate 106% | K-562 leukemia 97.1% | MALME-3M melanoma 89.9% | RXF 393 renal 108% | SF-268 CNS 103% | SF-295 CNS 95.8% | SF-539 CNS 92.9% | UACC-257 melanoma 97.9% | M14 melanoma 102%

CN(C)c1ccc(C=C2C(=O)NC(=O)NC2=O)cc1
inactive: NCI-H23 lung 70.8% | NCI-H226 lung 97.6% | NCI-H322M lung 123% | HOP-62 NSCLC 110% | NCI-H460 lung 102% | HOP-92 NSCLC 86.8% | NCI-H522 lung 69.6% | A549/ATCC NSCLC 92.6% | 786-0 renal 109% | COLO 205 colon 107% | DU-145 prostate 102% | K-562 leukemia 109% | MALME-3M melanoma 96.4% | MDA-MB-231 breast 88.2% | RXF 393 renal 94% | SF-268 CNS 93.5% | SF-295 CNS 95.5% | SF-539 CNS 96.7% | M14 melanoma 86.5%
active: UACC-257 melanoma -19.7%

Cn1cc(-c2csc(-c3cn(CCCCN4CCOCC4)c4ccc(F)cc34)n2)c2cccnc21
active: K-562 leukemia -49.7% | MALME-3M melanoma -60.3% | UACC-257 melanoma -45.1% | M14 melanoma -53.9%
inactive: NCI-H23 lung 80.3% | NCI-H226 lung 60.2% | NCI-H322M lung 84.3% | HOP-62 NSCLC 85.6% | NCI-H460 lung 93.5% | HOP-92 NSCLC 52.8% | NCI-H522 lung 57.2% | A549/ATCC NSCLC 75.1% | 786-0 renal 63.2% | COLO 205 colon 65.9% | DU-145 prostate 100% | MDA-MB-231 breast 35.2% | RXF 393 renal 16.3% | SF-268 CNS 63% | SF-295 CNS 50.8% | SF-539 CNS 69.7%

COc1ccc2c(c1)c(-c1nc(-c3cn(C)c4ncccc34)cs1)cn2CCCCN1CCOCC1
inactive: NCI-H23 lung 78.4% | NCI-H226 lung 70.1% | NCI-H322M lung 65.9% | HOP-62 NSCLC 30.9% | HOP-92 NSCLC 47.9% | A549/ATCC NSCLC 48.3% | DU-145 prostate 46.8% | SF-268 CNS 52.8% | SF-539 CNS 30.8% | UACC-257 melanoma 63.5%
active: NCI-H460 lung -31.9% | NCI-H522 lung 3.68% | 786-0 renal -71.7% | COLO 205 colon -91.7% | K-562 leukemia -41% | MALME-3M melanoma -59.5% | MDA-MB-231 breast 5.75% | RXF 393 renal 0.734% | SF-295 CNS -48.5% | M14 melanoma -66.9%

C[C@]12CCC(=O)C[C@@H]1CC[C@@H]1[C@@H]2CC[C@]2(C)[C@@H](OC(=O)N(CCCl)N=O)CC[C@@H]12
inactive: NCI-H23 lung 29.5% | NCI-H226 lung 45.8% | NCI-H322M lung 49.3% | HOP-62 NSCLC 23.9% | NCI-H522 lung 22.3% | A549/ATCC NSCLC 28.2% | 786-0 renal 14.2% | COLO 205 colon 31.8% | K-562 leukemia 10.7% | MALME-3M melanoma 57.2% | MDA-MB-231 breast 69.6% | RXF 393 renal 32.7% | SF-268 CNS 12.7% | UACC-257 melanoma 57.5% | M14 melanoma 17.7%
active: NCI-H460 lung -64% | HOP-92 NSCLC -8.11% | DU-145 prostate -53.4% | SF-295 CNS -29.6% | SF-539 CNS -28.5%

COc1ccn(C)c(=O)c1C#N
inactive: NCI-H23 lung 105% | NCI-H226 lung 91.6% | NCI-H322M lung 92.3% | HOP-62 NSCLC 83.5% | NCI-H460 lung 108% | HOP-92 NSCLC 116% | NCI-H522 lung 66.5% | A549/ATCC NSCLC 83.7% | 786-0 renal 104% | COLO 205 colon 95.9% | DU-145 prostate 106% | K-562 leukemia 105% | MALME-3M melanoma 106% | MDA-MB-231 breast 90.7% | RXF 393 renal 107% | SF-268 CNS 94.3% | SF-295 CNS 101% | UACC-257 melanoma 87% | M14 melanoma 102%

CCCn1cc2c3c(cccc31)[C@H]1C[C@@H](C)CN(C)[C@@H]1C2
inactive: NCI-H23 lung 77% | NCI-H226 lung 93.4% | NCI-H322M lung 89.4% | HOP-62 NSCLC 86.4% | NCI-H460 lung 95.7% | HOP-92 NSCLC 29.7% | NCI-H522 lung 85.9% | A549/ATCC NSCLC 96% | 786-0 renal 81.7% | DU-145 prostate 99.8% | MDA-MB-231 breast 78.3% | RXF 393 renal 86.6% | SF-268 CNS 94.8% | SF-539 CNS 85.1% | UACC-257 melanoma 78.6% | M14 melanoma 89.3%

c1ccc2c(c1)sc1ccccc12
inactive: NCI-H23 lung 99.8% | NCI-H226 lung 94.7% | NCI-H322M lung 95.7% | HOP-62 NSCLC 97.7% | NCI-H460 lung 109% | HOP-92 NSCLC 74.7% | NCI-H522 lung 98.9% | 786-0 renal 105% | COLO 205 colon 98.6% | DU-145 prostate 110% | K-562 leukemia 105% | MALME-3M melanoma 84% | MDA-MB-231 breast 93.8% | RXF 393 renal 107% | SF-268 CNS 109% | SF-295 CNS 101% | SF-539 CNS 93.9% | UACC-257 melanoma 109% | M14 melanoma 94%

O=[N+]([O-])c1cc(Br)c(O)c(Br)c1
inactive: NCI-H23 lung 101% | NCI-H226 lung 93.5% | NCI-H322M lung 105% | HOP-62 NSCLC 96.9% | NCI-H460 lung 107% | HOP-92 NSCLC 95.8% | NCI-H522 lung 92.7% | A549/ATCC NSCLC 98.9% | 786-0 renal 102% | COLO 205 colon 112% | K-562 leukemia 123% | MDA-MB-231 breast 103% | RXF 393 renal 90.2% | SF-295 CNS 100% | SF-539 CNS 108% | UACC-257 melanoma 95.4% | M14 melanoma 111%

C/C(=C(\c1ccc(OCCN2CCOCC2)cc1)c1ccc(OC(=O)Cc2ccccc2)cc1)c1ccc(Cl)cc1
active: K-562 leukemia 7.15%
inactive: NCI-H23 lung 86% | NCI-H226 lung 103% | NCI-H322M lung 90.6% | HOP-62 NSCLC 98.9% | NCI-H460 lung 97.6% | HOP-92 NSCLC 70% | NCI-H522 lung 72.9% | A549/ATCC NSCLC 90.4% | 786-0 renal 77.7% | COLO 205 colon 106% | DU-145 prostate 97.8% | MALME-3M melanoma 104% | MDA-MB-231 breast 96.8% | RXF 393 renal 89.6% | SF-268 CNS 90.1% | SF-295 CNS 98.9% | SF-539 CNS 98.2% | UACC-257 melanoma 87.5% | M14 melanoma 85.1%

COC12CC3C4=CCOC5CC(=O)N6c7ccccc7C1(CCN2C4)C6C53 (centres undefined)
inactive: NCI-H23 lung 102% | NCI-H226 lung 103% | NCI-H322M lung 109% | HOP-62 NSCLC 99.1% | NCI-H460 lung 109% | HOP-92 NSCLC 102% | NCI-H522 lung 89.9% | A549/ATCC NSCLC 91.2% | 786-0 renal 99.1% | COLO 205 colon 105% | DU-145 prostate 117% | MALME-3M melanoma 112% | MDA-MB-231 breast 106% | RXF 393 renal 129% | SF-268 CNS 111% | SF-295 CNS 111% | SF-539 CNS 100% | UACC-257 melanoma 84% | M14 melanoma 99.2%
